Measured values taken from the supplement of paper PMC10981050.
“And” between values parts separate entries of the source, which are not always exact repeats. Equal entries are not always repeated. Structures can show the parent of a compound that is named as a salt.

Columns and labels:
Assay in all cases: cell viability relative to vehicle control; higher = less cytotoxic
Details in all cases: 10 µM
K562 = tested on: K562
Method in brief: (§1)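 Four leukaemia lines, as CRISPR-edited mutant clones and isogenic wild-type clones, were tested against Selleck bioactive, kinase and epigenetic probe libraries after removal of identity-inconsistent compounds. Cells were exposed to a single 10 µM dose for 48 h, and CellTiter-Glo luminescence was then read. Viability was calculated relative to the on-plate vehicle control.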

MARIMO = tested on: MARIMO
Method in brief: as §1

MOLM14 = tested on: MOLM14
Method in brief: as §1

OCI-AML2 = tested on: OCI-AML2
Method in brief: as §1

Structure (SMILES)	cell viability (K562; SRSF2 genotype: SRSF2 P95H/wt)	cell viability (K562; SRSF2 genotype: SRSF2 wt/wt) [%]	cell viability (MARIMO; SRSF2 genotype: SRSF2 P95H/wt) [%]	cell viability (MARIMO; SRSF2 genotype: SRSF2 wt/wt) [%]	cell viability (MOLM14; SRSF2 genotype: SRSF2 P95H/wt) [%]	cell viability (MOLM14; SRSF2 genotype: SRSF2 wt/wt) [%]	cell viability (OCI-AML2; SRSF2 genotype: P95H/wt) [%]	cell viability (OCI-AML2; SRSF2 genotype: wt/wt) [%]
C=CC(=C)C [Isoprene]	102% and 103%	105	103	106	95.6	108	103	109
CN1[C@@H]2CC[C@H]1C[C@@H](OC(=O)C(CO)c1ccccc1)C2 (stereo not given in full) [Atropine sulfate]	105% and 99.4%	100	105	112	110	107	94	97.8
CCN1C[C@]2(COC)CC[C@H](OC)[C@]34C1[C@H](C[C@H]23)[C@@]1(O)C[C@H](OC)[C@H]2C[C@@H]4[C@@H]1[C@H]2O [Talatisamine]	110% and 104%	108	104	108	105	106	101	107
O=c1cccc2n1C[C@@H]1CNC[C@H]2C1 [Cytisine]	107% and 100%	92.9	93.3	107	97.7	102	94.3	104
C=C[C@]12CN(C)[C@@H]3[C@H]4CO[C@H](C[C@H]41)[C@]1(C(=O)Nc4ccccc41)[C@@H]32 [Gelsemine]	91.8% and 88.5%	87.9	87.9	97.5	96	90	90.1	90
CCc1c(C(=O)C(N)=O)c2c(OCC(=O)O)cccc2n1Cc1ccccc1	93.5% and 89.8%	88.8	82.6	92	93.1	95.2	84	90.6
CN1c2ccccc2C(NCCCCCCC(=O)O)c2ccc(Cl)cc2S1(=O)=O (stereo not given) [Tianeptine sodium]	99.4% and 97.1%	97.6	106	108	107	101	98.4	111
O=c1[nH]c2ccccc2n1CCCN1CCC(n2c(=O)[nH]c3cc(Cl)ccc32)CC1 [Domperidone (Motilium)]	78.9% and 85.9%	79.7	77.9	87.4	92.4	91.8	78.8	85.7
CC[C@H](C)[C@@H]([C@@H](CC(=O)N1CCC[C@H]1[C@H](OC)[C@@H](C)C(=O)N[C@H](C)[C@@H](O)c1ccccc1)OC)N(C)C(=O)[C@@H](NC(=O)[C@@H](NC)C(C)C)C(C)C [Monomethyl auristatin E (MMAE)]	11.7% and 32%	30.1	7.27	8.86	0.32	0.5	0.78	2.69
O=C(/C=C/c1ccccc1)OC[C@H]1O[C@@H](O[C@@H]2OC=C[C@H]3[C@H](O)[C@@H]4O[C@]4(CO)[C@@H]23)[C@H](O)[C@@H](O)[C@@H]1O [Picroside I]	99.3% and 101%	105	98.8	98.7	101	103	104	100
